# Screening data (PubChem)
# The list is not random: actives were taken first. Their share in the collection is about 9%.
# HPGD inh – blocks human HPGD enzyme activity; purified HPGD, NADH fluorescence kinetic, PGE2 substrate; AID 894; Potency, µM, without a hit: at the top dose activity change, negative = inhibition, actives largely listed as inhibitors; hit rate 4.3% among 150,000; further: potency means the concentration at half of the fitted maximal effect
# Target sequence (P15428 whole entry, looked up): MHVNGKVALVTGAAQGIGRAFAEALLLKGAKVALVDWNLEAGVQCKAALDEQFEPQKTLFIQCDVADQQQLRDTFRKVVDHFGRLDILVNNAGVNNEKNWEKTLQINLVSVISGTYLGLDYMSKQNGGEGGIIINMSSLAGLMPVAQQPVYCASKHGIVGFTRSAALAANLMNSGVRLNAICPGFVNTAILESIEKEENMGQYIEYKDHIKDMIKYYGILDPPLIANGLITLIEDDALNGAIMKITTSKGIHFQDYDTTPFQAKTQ
#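 NADH formation kinetics: reaction with 30 uM PGE2 and 1 mM NAD+ (final), 20 nM enzyme, Tris-HCl pH 8 with Tween 20, after 15 min compound preincubation at room temperature. Fluorescence change, last versus first of five reads.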
# IMPase inh – membrane-permeable compound that blocks inositol monophosphatase; P97697; CHO-M1 cells, IP1 accumulation, HTRF TR-FRET ratio; inhibition (IP1 accumulation), % at 46.1 µM; 120,000 tested, under 10 active; AID 901; active means well fitted curve in the direction sought with a large enough effect in the signal ratio, not every such curve was filed as active; inconclusive means small, poorly fitted or top-dose-only effect, or a change in a side signal; inactive means no such curve, though single readings can be large or run the other way; the % refers to the signal ratio;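 further: cells stimulated with carbachol in lithium chloride buffer; plate controls were DMSO basal wells for no effect and reference inhibitor wells for full effect; higher means more IMPase inhibition seen as more IP1 and lower FRET ratio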
# Target sequence (P97697 whole entry, looked up): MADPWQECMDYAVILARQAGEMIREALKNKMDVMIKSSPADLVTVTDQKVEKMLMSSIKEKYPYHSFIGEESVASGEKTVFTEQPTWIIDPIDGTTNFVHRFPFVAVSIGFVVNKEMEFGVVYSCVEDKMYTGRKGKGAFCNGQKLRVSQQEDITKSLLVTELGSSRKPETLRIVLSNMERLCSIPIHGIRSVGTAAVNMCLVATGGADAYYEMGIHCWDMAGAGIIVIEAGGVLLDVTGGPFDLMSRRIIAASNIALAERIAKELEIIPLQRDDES
#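 The IP-One HTRF competitive assay in carbachol-stimulated CHO-M1 cells quantifies cellular IP1. Compounds spanned up to 46 uM final, and activity is expressed as AC50 from concentration-response fits of the ratio and donor data.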
# ALDH1A1 inh – inhibitors of human aldehyde dehydrogenase 1A1 | P00352 | Purified ALDH1A1, NADH fluorescence, propionaldehyde substrate | Potency, µM (titrated, usually from 75.3 µM), for inactives: top-dose activity, negative = inhibition, hits mostly inhibitors | hit rate 7.3% among 220,000;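 further: potency means the concentration at half of the fitted maximal effect; plate controls were no enzyme wells and a reference inhibitor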
# An asterisk follows results filed as active; ? = inconclusive; . = no result given; [ ] = another dose, or the depositor's remark. Unless noted, the call rests on the fitted dose curve; in most records, active means well fitted inhibition curve with a large enough effect (not every such curve was filed as active); inconclusive means small, poorly fitted or top-dose-only effect, or another doubt; inactive means no such curve, though single readings can be large or run the other way. Unless noted, on the % scale 0 is the no-effect control and ±100 the full control effect.
SMILES,HPGD inh,IMPase inh,ALDH1A1 inh
COc1cccc(CC(NC(C)=O)C(=O)NC2CCN(S(=O)(=O)c3ccc(C)cc3)CC2)c1OC (stereo unspecified),.,.,-6.2%
O=C(Nc1cc(Cl)cc(Cl)c1)N1CCCN(Cc2ccccc2)CC1,.,.,-3.8%
O=C(N/N=C/c1ccc(N2CCCCC2)o1)c1ccccc1,15.8µM*,.,25.1µM*
CC1(C)CC(CC(=O)Nc2nccs2)(c2ccccc2)CCO1 (stereo unspecified),-5.2%,.,13.7%
CC(=O)c1ccc(OCC(=O)NCC2(N3CCCCC3)CCCCC2)cc1,.,.,-5.5%
CCCCCCn1c(C(C)NC(=O)c2ccco2)nc2ccccc21 (stereo unspecified),-7.0%,13.7,5.01µM*
COCCn1c(SCC(=O)/C=C2\N(C)c3ccccc3C2(C)C)nnc1-c1ccncc1,-8.3%,.,2.0%
CSc1ccc(/C=N/NC(=O)CN2CCN(Cc3ccccc3)CC2)cc1,.,2.5,?
CC(=O)Nc1cccc(C(=O)/C=C/c2ccc(C)cc2)c1,-5.9%,8.4,-2.3%
O=C(Cn1nnc(-c2ccc(CN3CCOCC3)cc2)n1)N1CCCc2ccccc21,-9.8%,0.1,0.7%
Cc1nnc(SCC(=O)Nc2ccc(S(=O)(=O)N3CCCC3)cc2)n1N,-13.1%,7.8,?
O=C(Nc1ccccc1C(=O)OCC(=O)N1CCc2ccccc2C1)c1ccco1,?,12.0,?
CCOc1cccc(=O)c2c(C)n(Cc3ccco3)c(C)c12,?,5.9,2.24µM*
COc1ccc(C(=O)N/N=C/c2ccc(OC(=O)c3ccccc3)cc2)cc1,-13.0%,.,7.5%
N#CC(=C=[N-])c1nc2ccccc2nc1-[n+]1cccc(NC(=O)c2ccc(F)cc2)c1,.,.,-8.5%
Cc1ccc(C2C=C(c3ccccc3)Nc3nc(NS(C)(=O)=O)nn32)cc1 (stereo unspecified),.,-17.8,.
COc1ccc(Oc2nc3c(C)cccn3c(=O)c2/C=C(\C#N)c2nc3ccccc3[nH]2)cc1,.,-0.6,.
CC(=O)N1N=C(c2ccccc2)CC1c1cn(Cc2ccccc2)c2ccccc12 (stereo unspecified),-13.5%,.,28.2µM*
c1csc(C(c2nnnn2C2CCCCC2)N2CCN(c3nc4ccccc4s3)CC2)c1 (stereo unspecified),-4.4%,1.7[0.369 µM],-9.2%
Cc1onc(-c2ccccc2)c1C(=O)Nc1nc2c(s1)CCCC2,-14.4%,-6.5,?
CCCn1c(O)c2ccc(C(=O)N=NC(=O)c3cccnc3)cc2c1O,-2.1%,-0.7,?
Cc1ccc(NC(=O)COC(=O)Cc2csc(-c3ccc(Cl)cc3)n2)cc1C,-2.3%,.,6.7%
Cc1ccc(C(=O)CSc2nnc(CNc3nc(-c4ccccc4)cs3)n2C)cc1,-20.6%,-0.5,14.1µM*
c1ccc(-c2cn3c(n2)-c2ccccc2C3)cc1,?,6.9,?
C=CCn1c(SCC(=O)Nc2ccc(F)cc2)nc2cc(C(=O)O)ccc2c1=O,.,.,-15.4%
SMILES,HPGD inh,IMPase inh,ALDH1A1 inh
CCOc1cc(N2CCOCC2)c(OCC)cc1NC(=O)Cc1ccc(OC)c(OC)c1,-5.2%,2.2,-4.0%
C/C(=N\NC(=O)c1c(C)nc2ccccn12)c1ccco1,.,.,-39.2%
Cc1ccnc(NC(=O)CSc2ccccn2)c1,.,.,-1.5%
CCOC(=O)c1c(NC(=S)Nc2ccccc2)sc(C)c1C,22.4µM*,1.0,25.1µM*
CNc1ccccc1C(C)(C)c1cc(-c2ccco2)n[nH]1,-4.1%,11.0,7.94µM*
CSC1=N/C(=C\c2ccc(C)o2)C(=O)S1,?,8.3,10µM*
O=C(/C=C/c1ccc(F)cc1)N1CCN(S(=O)(=O)/C=C/c2ccccc2)CC1,.,.,1.7%
O=C1/C(=C/c2ccncc2)SC(=S)N1C1CCS(=O)(=O)C1 (stereo unspecified),-23.9%,4.4,22.4µM*
COCc1[nH]nc2c1C(c1ccc(OC)cc1)C(C#N)=C(N)O2 (stereo unspecified),-10.0%,-8.3,-8.7%
CC(C)(C)NC(=S)NNC(=O)c1ccccc1Cl,-13.1%,-4.4,?
Cc1noc(NS(=O)(=O)c2ccc(NC(=O)CSc3ncccn3)cc2)c1C,-6.4%,-14.7,20µM*
CCOCCCn1c(=S)[nH]c2cc(C(=O)NCCOC)ccc2c1=O,-24.9%,1.9,?
Cc1noc(C)c1S(=O)(=O)N1CCCC(C(=O)c2cccc(OC(C)C)c2)C1 (stereo unspecified),.,.,-7.1%
Cc1cccc(N2CCN(C(=O)c3ccc(N4CCCC4=O)cc3)CC2)c1C,-4.3%,7.5,-6.8%
CN1CCN(CCCNC(=O)C2CC(=O)N(C3CCCCC3)C2)CC1 (stereo unspecified),-0.1%,2.5,0.4%
O=[N+]([O-])c1cccc(N2Cc3ccccc3C2)c1,.,.,-7.3%
O=C(Nc1cc(S(=O)(=O)Nc2ccc(Cl)cc2)ccc1N1CCCCC1)c1ccc(F)cc1,?,2.3,28.2µM*
COC(=O)C(C)c1ccc(C(=O)c2cccs2)cc1 (stereo unspecified),14.1µM*,.,-1.5%
O=C(c1ccc(CN2CCc3ccccc3C2)cc1)N1CCCCC1,2.51µM*,-8.8,?
CC1=C(C(=O)OCC2CCCO2)C(c2ccc(C)o2)C2=C(CC(c3ccc(F)cc3)CC2=O)N1 (stereo unspecified),-11.3%,9.7,?
CCc1ccccc1NC(=S)N(CCN(C)C)Cc1cccs1,.,.,-2.9%
C=C1C[C@H](OC(=O)C(C)(O)CCl)C2C(=C)C(=O)O[C@@H]2C2C1C[C@H](O)[C@]2(O)CCl (stereo partly specified),-3.7%,.,18.5%
Cc1cc(C)c(NC(=O)CSc2nc3c(c(=O)n2C)SC(C)C3)c(C)c1 (stereo unspecified),-5.5%,-16.0,2.7%
O=C(/C=C/c1ccc(Cl)cc1)N1CCN(c2ccc(Cl)cc2[N+](=O)[O-])CC1,-12.5%,10.0,-6.7%
N#Cc1cc2cc3c(cc2nc1N1CCOCC1)OCO3,?,-3.7,?
SMILES,HPGD inh,IMPase inh,ALDH1A1 inh
CCCCOc1ccc(N2C(=O)CC(NCc3ccncc3)C2=O)cc1 (stereo unspecified),.,.,-7.1%
C=CSc1sc(Cl)c(N(CC)CC)c1[N+](=O)[O-],.,.,15.8µM*
CC1=C(C#N)C(c2ccoc2)C(C(=O)OCc2ccccc2)=C(N)S1 (stereo unspecified),-18.1%,-11.0,28.2µM*
COc1cccc2c(=O)cc(C)n(CC(=O)Nc3cccc(C)c3)c12,-23.6%,.,?
Cc1cccc(NC(=O)c2ccc3c(Cl)c4c(nc3c2)CCCC4)n1,.,.,-0.7%
COc1ccc(-c2nc3c(c4c2C[C@H](c2ccccc2)OC4)CN(S(=O)(=O)c2ccc(Cl)c4nonc24)CC3)c(C)c1,-3.2%,.,?
O=C(/C=C/c1ccco1)N1CCN(S(=O)(=O)c2cccs2)CC1,.,.,7.08µM*
COc1cc(C)cc2c(-c3c(O)cc(O)c4c3C[C@H](C)N[C@@H]4C)cc(-c3cc(-c4c(O)cc(O)c5c4C[C@H](C)N[C@@H]5C)c4cc(C)cc(OC)c4c3O)c(O)c12,-11.8%,.,?
C/C(=N\NS(=O)(=O)c1ccc(C)c([N+](=O)[O-])c1)c1ccc2c(c1)OCO2,.,.,22.4µM*
COc1cc(/C=N/NC(=O)c2cccnc2)ccc1OS(=O)(=O)c1cc(C)ccc1C,-15.4%,.,-6.3%
Cc1c(C#N)c(N=CN(C)C)c(C(=O)c2ccccc2)n1-c1ccc(Br)cc1,-0.9%,6.0,4.7%
CCCCC1CC(/C(C)=N/NC(N)=O)OC1=O (stereo unspecified),0.5%,9.3,-5.5%
CCOC(=O)c1c(C)[nH]c(C)c1C(=O)CSc1nnnn1-c1ccccc1,-3.0%,-0.9,31.6µM*
Clc1ccccc1CONc1ncnc2nonc12,-6.7%,.,-4.1%
O=C(Cc1ccccc1)Nc1ccc(NC(=O)c2cccs2)c(Cl)c1,-12.4%,.,5.1%
COc1ccc(NC(=O)CSc2ccc(F)cc2)cc1S(=O)(=O)N1CCCCC1,-1.7%,.,15µM*
